Measurements taken from the supplement of paper PMC11732987, “Enantioselective OTUD7B fragment discovery through chemoproteomics screening and high-throughput optimisation” (Communications Chemistry, 2025).

Legend:
Assay in all cases: log2 ratio of Biotin-Ahx-Ub-VS probe labelling (fragment/DMSO); higher = less target engagement (more negative = stronger competition), active = hit call of the paper (q ≤ 0.05, log2 ratio ≤ -1)
Conditions in all cases: compound concentration: 200 uM; treatment time: 3 h
[1] = biological target: T1, USP42 (UniProt Q9H9J4)
T1 sequence (whole entry): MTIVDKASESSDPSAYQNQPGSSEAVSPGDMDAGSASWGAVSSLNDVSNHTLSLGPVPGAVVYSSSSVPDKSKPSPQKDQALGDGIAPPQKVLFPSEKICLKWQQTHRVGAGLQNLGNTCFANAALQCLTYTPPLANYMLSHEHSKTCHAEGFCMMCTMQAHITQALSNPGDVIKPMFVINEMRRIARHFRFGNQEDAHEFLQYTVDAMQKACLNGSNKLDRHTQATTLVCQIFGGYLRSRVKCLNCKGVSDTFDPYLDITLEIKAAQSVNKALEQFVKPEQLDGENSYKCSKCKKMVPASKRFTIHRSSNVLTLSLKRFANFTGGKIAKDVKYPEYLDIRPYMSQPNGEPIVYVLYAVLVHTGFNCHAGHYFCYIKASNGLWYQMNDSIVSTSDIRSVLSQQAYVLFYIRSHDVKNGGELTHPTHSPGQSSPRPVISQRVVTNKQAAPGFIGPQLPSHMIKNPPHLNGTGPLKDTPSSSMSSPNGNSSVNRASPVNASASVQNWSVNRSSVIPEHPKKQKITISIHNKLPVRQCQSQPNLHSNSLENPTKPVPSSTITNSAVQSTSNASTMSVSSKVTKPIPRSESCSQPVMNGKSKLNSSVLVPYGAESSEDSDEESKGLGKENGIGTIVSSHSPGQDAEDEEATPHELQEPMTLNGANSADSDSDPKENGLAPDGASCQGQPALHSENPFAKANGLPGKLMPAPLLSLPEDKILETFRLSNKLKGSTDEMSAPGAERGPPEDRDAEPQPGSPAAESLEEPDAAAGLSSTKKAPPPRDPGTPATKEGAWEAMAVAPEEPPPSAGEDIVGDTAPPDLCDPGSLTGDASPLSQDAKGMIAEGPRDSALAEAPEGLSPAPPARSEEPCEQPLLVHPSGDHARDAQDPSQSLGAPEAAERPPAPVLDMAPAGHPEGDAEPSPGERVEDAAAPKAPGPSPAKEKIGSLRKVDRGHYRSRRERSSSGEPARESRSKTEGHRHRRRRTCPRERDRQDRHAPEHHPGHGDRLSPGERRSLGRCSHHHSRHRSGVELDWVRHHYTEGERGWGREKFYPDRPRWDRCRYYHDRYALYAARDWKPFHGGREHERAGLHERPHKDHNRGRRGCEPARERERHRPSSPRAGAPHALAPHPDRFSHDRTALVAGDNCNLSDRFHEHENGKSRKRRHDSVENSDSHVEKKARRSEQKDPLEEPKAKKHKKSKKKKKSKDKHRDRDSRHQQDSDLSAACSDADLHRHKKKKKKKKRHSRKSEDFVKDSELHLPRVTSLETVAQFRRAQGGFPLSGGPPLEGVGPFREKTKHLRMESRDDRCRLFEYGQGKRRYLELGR
Outline: (§1)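 Each value is an average log2 ratio of fragment to vehicle, tested by unpaired t-test. The underlying Spectronaut label-free quantities were global-median-normalised, and only proteins with ≥2 unique peptides were included. Triplicate HEK293T lysate samples (495 µg) were exposed to fragment at 200 µM or vehicle for 3 h, then to Biotin-Ahx-Ub-VS at 0.5 µM final for 1 h, before NeutrAvidin enrichment of labelled DUBs, LysC and trypsin digestion, and diaPASEF LC-MS/MS.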

[2] = biological target: USP46 (UniProt P62068)
Outline: as §1

[3] = biological target: T2, USP47 (UniProt Q96K76)
T2 sequence (whole entry): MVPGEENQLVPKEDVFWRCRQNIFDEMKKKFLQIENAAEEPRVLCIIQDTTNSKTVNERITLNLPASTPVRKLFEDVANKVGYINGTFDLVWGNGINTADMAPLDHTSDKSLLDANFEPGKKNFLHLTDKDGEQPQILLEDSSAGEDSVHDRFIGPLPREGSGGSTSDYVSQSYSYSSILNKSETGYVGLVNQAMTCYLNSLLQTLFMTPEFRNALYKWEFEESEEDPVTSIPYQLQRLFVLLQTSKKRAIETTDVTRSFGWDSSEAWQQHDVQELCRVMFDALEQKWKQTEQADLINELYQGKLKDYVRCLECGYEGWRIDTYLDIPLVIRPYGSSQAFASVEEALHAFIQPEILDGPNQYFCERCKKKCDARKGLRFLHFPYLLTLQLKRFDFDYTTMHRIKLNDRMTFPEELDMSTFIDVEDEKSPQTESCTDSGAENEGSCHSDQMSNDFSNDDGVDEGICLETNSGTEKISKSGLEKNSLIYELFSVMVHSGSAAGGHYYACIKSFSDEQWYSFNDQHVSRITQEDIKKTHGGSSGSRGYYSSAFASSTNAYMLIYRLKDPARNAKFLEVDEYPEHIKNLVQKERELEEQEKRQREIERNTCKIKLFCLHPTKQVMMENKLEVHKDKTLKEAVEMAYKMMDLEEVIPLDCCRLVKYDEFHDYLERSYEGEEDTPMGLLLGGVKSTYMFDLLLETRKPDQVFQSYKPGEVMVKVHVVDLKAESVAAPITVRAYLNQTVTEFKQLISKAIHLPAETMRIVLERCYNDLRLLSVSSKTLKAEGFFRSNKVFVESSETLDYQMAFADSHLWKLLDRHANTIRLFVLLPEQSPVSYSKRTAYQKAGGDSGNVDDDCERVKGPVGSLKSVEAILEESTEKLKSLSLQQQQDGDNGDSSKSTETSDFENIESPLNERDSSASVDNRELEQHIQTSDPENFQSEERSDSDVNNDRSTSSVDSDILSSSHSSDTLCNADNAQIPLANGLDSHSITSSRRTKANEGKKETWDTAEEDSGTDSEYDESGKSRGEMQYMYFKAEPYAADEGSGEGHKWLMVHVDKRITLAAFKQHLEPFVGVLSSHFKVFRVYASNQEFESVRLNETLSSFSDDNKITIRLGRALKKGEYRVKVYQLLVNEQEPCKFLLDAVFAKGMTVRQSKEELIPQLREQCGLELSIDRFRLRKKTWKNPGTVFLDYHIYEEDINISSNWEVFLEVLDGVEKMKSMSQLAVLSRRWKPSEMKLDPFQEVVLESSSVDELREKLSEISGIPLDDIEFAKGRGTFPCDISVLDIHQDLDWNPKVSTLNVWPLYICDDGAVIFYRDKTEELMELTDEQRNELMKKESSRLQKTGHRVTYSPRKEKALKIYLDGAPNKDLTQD
Outline: as §1

[4] = biological target: T3, USP48 (UniProt Q86UV5)
T3 sequence (whole entry): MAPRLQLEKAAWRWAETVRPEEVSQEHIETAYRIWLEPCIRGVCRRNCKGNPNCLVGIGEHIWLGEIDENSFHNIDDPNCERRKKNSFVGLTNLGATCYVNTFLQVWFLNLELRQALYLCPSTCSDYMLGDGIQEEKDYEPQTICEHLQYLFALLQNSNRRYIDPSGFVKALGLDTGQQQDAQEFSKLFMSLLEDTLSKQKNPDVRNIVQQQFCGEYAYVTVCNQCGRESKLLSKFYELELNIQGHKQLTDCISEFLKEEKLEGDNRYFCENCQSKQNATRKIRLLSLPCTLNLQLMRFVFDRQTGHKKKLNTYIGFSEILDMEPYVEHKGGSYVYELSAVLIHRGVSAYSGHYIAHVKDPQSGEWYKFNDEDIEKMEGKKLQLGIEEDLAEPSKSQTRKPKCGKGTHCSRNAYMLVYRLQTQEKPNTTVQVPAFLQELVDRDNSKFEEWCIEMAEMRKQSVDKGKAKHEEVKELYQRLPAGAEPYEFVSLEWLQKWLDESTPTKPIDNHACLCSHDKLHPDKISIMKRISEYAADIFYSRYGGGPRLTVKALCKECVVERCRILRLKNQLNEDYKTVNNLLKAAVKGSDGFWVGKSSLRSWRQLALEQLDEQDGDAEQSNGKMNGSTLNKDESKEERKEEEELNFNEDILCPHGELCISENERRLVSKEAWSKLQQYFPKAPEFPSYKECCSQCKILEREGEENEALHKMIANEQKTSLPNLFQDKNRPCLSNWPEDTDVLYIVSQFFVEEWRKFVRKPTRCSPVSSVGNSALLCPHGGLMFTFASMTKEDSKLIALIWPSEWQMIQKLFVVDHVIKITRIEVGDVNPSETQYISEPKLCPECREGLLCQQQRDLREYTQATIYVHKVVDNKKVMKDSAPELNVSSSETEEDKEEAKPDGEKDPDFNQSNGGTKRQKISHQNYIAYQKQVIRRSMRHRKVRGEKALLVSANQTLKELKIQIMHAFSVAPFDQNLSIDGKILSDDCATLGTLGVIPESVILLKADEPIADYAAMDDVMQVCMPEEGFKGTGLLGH
Outline: as §1

[5] = biological target: T4, USP5 (UniProt P45974)
T4 sequence (whole entry): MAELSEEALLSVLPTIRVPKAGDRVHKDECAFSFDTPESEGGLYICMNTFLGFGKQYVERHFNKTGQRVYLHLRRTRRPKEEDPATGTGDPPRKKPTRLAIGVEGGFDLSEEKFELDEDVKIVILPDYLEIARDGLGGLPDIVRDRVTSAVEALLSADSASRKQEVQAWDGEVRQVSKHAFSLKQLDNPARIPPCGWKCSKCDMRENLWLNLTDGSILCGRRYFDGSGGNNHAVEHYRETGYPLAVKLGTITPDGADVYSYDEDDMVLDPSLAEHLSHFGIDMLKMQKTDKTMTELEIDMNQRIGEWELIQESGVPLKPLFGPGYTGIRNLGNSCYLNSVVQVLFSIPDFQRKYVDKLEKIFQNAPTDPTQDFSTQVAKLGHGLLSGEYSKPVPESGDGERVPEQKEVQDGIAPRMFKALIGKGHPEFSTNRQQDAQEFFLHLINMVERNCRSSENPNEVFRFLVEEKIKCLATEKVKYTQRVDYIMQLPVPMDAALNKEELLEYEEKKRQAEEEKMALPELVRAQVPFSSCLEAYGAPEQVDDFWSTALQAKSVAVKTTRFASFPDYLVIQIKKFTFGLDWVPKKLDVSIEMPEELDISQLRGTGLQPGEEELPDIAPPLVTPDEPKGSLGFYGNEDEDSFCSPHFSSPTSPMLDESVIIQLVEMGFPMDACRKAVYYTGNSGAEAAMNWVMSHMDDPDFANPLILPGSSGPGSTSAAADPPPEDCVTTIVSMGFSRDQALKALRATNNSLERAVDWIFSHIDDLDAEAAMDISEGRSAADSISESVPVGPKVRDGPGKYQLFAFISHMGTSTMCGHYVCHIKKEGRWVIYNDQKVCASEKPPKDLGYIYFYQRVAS
Outline: as §1

[6] = biological target: USP54 (UniProt Q70EL1)
Outline: as §1

[7] = biological target: USP7 (UniProt Q93009)
Outline: as §1

[8] = biological target: T5, USP8 (UniProt P40818)
T5 sequence (whole entry): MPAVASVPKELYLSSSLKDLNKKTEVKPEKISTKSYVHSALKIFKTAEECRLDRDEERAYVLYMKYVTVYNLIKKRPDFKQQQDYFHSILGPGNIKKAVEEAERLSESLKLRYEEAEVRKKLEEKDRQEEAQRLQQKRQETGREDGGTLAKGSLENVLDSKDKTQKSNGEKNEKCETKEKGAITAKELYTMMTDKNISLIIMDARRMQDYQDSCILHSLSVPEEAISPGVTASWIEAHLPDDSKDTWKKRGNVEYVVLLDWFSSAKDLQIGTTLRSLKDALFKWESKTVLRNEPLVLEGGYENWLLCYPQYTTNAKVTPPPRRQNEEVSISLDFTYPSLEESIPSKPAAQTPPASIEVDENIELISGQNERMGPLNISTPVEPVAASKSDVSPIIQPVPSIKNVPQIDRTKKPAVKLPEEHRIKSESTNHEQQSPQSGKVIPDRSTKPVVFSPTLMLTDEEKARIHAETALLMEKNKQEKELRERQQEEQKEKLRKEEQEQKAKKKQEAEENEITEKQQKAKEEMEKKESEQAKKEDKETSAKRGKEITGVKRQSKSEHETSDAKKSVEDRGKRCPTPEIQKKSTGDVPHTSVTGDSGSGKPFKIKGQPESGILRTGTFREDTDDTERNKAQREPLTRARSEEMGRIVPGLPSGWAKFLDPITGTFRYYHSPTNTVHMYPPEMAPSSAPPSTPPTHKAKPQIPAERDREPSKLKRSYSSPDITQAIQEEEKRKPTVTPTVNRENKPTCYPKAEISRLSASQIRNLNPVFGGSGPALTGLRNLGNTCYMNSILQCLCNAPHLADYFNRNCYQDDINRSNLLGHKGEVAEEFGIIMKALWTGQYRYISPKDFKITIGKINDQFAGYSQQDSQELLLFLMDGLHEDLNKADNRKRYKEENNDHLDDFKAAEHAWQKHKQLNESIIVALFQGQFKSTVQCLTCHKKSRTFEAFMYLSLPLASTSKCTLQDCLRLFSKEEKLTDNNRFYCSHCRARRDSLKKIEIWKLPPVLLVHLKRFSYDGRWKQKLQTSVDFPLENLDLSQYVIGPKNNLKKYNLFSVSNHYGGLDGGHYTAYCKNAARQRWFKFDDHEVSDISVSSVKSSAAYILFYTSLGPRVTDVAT
Outline: as §1

[9] = biological target: USP9X (UniProt Q93008)
Outline: as §1

[10] = biological target: UniProt O00487
Outline: as §1

Measured: log2 ratio of Biotin-Ahx-Ub-VS probe labelling

USP54, sequence (Q70EL1 whole entry): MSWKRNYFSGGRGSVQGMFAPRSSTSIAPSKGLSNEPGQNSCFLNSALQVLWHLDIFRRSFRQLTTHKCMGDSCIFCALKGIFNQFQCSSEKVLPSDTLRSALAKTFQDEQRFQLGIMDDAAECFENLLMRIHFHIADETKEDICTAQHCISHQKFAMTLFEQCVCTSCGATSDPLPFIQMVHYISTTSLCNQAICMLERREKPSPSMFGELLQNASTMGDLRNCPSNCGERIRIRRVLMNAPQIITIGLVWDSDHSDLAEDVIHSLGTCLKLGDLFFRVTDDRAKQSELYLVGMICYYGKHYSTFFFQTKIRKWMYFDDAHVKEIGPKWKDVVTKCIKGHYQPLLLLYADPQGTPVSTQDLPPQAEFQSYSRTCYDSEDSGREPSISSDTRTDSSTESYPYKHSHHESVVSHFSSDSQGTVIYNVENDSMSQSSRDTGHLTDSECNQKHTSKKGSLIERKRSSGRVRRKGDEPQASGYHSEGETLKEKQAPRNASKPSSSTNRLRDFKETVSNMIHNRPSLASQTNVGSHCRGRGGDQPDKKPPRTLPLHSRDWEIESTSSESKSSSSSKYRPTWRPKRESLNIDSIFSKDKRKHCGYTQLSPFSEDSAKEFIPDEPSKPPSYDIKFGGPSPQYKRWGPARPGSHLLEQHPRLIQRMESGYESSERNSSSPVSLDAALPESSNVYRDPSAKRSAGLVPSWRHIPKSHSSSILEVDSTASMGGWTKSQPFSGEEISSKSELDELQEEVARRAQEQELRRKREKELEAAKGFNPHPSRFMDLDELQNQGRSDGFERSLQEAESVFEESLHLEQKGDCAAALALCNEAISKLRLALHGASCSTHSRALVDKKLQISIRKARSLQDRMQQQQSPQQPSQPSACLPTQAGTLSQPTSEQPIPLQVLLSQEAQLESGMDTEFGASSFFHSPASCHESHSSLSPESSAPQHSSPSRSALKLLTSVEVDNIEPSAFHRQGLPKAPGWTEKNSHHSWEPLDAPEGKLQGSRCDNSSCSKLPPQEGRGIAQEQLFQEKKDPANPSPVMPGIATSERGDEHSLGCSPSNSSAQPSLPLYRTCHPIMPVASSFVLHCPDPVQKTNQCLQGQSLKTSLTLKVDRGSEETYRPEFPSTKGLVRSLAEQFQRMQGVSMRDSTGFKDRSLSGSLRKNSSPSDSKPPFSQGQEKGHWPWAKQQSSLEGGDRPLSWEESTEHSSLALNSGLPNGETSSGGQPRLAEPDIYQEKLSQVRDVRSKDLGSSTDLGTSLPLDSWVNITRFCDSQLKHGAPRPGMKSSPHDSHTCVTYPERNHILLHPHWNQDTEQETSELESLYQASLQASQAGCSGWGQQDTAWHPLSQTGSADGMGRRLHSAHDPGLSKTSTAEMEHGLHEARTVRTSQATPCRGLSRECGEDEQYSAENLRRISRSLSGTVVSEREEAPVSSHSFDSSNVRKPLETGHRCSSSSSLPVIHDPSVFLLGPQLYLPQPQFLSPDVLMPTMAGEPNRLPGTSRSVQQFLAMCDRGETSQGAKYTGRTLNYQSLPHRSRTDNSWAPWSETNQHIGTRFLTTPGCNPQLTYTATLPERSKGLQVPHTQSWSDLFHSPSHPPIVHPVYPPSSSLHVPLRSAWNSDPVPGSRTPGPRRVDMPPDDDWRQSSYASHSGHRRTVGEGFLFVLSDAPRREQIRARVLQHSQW
UniProt O00487, sequence (O00487 whole entry): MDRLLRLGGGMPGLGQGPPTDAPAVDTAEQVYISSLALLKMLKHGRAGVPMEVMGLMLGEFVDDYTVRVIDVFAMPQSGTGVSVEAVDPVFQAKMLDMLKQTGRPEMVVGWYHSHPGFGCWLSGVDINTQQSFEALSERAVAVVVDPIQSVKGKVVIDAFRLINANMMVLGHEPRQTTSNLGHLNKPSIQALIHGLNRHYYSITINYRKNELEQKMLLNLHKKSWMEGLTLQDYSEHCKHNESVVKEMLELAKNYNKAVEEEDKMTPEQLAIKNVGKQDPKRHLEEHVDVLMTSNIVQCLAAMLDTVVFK
USP7, sequence (Q93009 whole entry, looked up): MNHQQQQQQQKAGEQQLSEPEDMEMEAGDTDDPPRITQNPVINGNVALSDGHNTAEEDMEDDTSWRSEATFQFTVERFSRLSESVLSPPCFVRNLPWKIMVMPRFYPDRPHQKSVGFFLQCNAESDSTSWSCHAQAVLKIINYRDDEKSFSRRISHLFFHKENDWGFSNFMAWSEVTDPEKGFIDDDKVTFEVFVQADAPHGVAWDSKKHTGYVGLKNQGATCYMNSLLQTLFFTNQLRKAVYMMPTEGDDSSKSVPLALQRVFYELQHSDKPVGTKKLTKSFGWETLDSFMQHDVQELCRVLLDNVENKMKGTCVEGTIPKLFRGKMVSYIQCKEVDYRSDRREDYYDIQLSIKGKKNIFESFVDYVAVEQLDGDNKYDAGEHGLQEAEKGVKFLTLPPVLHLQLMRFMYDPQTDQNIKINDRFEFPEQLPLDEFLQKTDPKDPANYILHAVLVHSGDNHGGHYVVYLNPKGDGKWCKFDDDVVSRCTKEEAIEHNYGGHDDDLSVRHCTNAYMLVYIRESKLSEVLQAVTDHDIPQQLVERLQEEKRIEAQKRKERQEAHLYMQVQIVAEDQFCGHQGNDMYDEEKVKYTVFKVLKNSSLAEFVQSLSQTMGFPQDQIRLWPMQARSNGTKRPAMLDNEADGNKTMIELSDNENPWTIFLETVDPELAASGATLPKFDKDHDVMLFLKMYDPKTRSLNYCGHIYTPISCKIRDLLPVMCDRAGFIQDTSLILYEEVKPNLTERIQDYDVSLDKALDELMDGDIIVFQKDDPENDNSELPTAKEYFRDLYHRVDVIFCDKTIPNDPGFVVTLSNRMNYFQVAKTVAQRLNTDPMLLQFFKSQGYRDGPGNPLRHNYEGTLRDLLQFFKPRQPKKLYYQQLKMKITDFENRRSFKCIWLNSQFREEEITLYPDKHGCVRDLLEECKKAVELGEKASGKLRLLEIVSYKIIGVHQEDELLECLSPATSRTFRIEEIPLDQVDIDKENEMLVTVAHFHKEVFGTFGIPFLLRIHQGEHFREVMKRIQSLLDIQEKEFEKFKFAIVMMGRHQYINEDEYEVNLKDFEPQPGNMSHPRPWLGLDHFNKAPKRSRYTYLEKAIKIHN
USP46, sequence (P62068 whole entry): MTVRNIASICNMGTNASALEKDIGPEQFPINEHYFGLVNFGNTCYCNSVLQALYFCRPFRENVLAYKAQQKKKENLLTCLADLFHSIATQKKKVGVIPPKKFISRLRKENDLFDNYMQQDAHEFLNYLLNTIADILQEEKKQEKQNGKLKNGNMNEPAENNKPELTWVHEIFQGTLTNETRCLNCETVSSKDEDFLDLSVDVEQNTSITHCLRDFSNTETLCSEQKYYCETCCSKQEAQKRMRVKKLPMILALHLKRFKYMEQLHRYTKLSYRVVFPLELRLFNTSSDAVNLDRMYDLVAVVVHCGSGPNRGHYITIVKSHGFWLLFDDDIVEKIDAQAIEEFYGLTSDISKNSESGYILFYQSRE

O=C(CCl)Nc1ccc(Cl)c(F)c1
inactive: [1] -0.0407 | [2] -0.231 | [3] -0.798 | [4] -0.731 | [5] -0.223 | [6] -0.268 | [7] -0.646 | [8] -0.207 | [9] -0.282 | [10] -0.0232
